# Measured values reported in the supplement of paper PMC12282887.
# ± gives the standard deviation of the averaged measurements.
# Tests used:
# Assay in all cases: promoter activity interaction Z-score (Lux/OD deviation from empty-vector control); higher = stronger promoter induction by the compound
# [1] = tested on: E. coli BW25113 acrABp lux reporter
# Summary of the method: (§1)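 E. coli BW25113 (wild type or marA, soxS or rob deletion) carrying low-copy luxCDABE promoter reporters grew in 40 µl LB Lennox in 384-well plates at 37°C. Each compound was tested at four 1:2 dilutions in biological duplicates. OD600 and luminescence were read every 30 min for 12 h. Areas were taken over 0–8 h (wild type) or 1–9 h (mutants), and wells below 10% of median growth area were removed. The score is the Z-transformed residual of growth-normalised luminescence fitted against the empty-vector control.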
# [2] = tested on: E. coli BW25113 marRABp lux reporter
# Summary of the method: as §1
# [3] = tested on: E. coli BW25113 micFp lux reporter
# Summary of the method: as §1
# [4] = tested on: E. coli BW25113 ompFp lux reporter
# Summary of the method: as §1
# [5] = tested on: E. coli BW25113 robp lux reporter
# Summary of the method: as §1
# [6] = tested on: E. coli BW25113 soxSp lux reporter
# Summary of the method: as §1
# [7] = tested on: E. coli BW25113 tolCp lux reporter
# Summary of the method: as §1
# [8] = 0.0045 µg/ml, genetic background: wild type
# [9] = 0.0045 µg/ml, genetic background: ΔmarA
# [10] = 0.0045 µg/ml, genetic background: Δrob
# [11] = 0.0045 µg/ml, genetic background: ΔsoxS
# [12] = 0.009 µg/ml, genetic background: wild type
# [13] = 0.009 µg/ml, genetic background: ΔmarA
# [14] = 0.009 µg/ml, genetic background: Δrob
# [15] = 0.009 µg/ml, genetic background: ΔsoxS
# [16] = 0.45 µg/ml, genetic background: wild type
# [17] = 0.45 µg/ml, genetic background: ΔmarA
# [18] = 0.45 µg/ml, genetic background: Δrob
# [19] = 0.45 µg/ml, genetic background: ΔsoxS
# [20] = 0.89 µg/ml, genetic background: wild type
# [21] = 0.89 µg/ml, genetic background: ΔmarA
# [22] = 0.89 µg/ml, genetic background: Δrob
# [23] = 0.89 µg/ml, genetic background: ΔsoxS
# [24] = 1.8 µg/ml, genetic background: wild type
# [25] = 1.8 µg/ml, genetic background: ΔmarA
# [26] = 1.8 µg/ml, genetic background: Δrob
# [27] = 1.8 µg/ml, genetic background: ΔsoxS
# [28] = 3.6 µg/ml, genetic background: wild type
# [29] = 3.6 µg/ml, genetic background: ΔmarA
# [30] = 3.6 µg/ml, genetic background: ΔsoxS
# [31] = 3.6 µg/ml, genetic background: Δrob
smiles,measurement,setting,value
C[C@H]1COc2c(N3CCN(C)CC3)c(F)cc3c(=O)c(C(=O)O)cn1c23 [Levofloxacin],promoter activity interaction Z-score,[1]; [8],0.161 ± 0.16
same,promoter activity interaction Z-score,[1]; [9],1.19 ± 0.57
same,promoter activity interaction Z-score,[1]; [10],0.765 ± 0.3
same,promoter activity interaction Z-score,[1]; [11],0.13 ± 0.43
same,promoter activity interaction Z-score,[1]; [12],1.49 ± 0.47
same,promoter activity interaction Z-score,[1]; [13],3.65 ± 2.5
same,promoter activity interaction Z-score,[1]; [14],3
same,promoter activity interaction Z-score,[1]; [15],0.933 ± 0.088
same,promoter activity interaction Z-score,[2]; [8],0.0777 ± 0.09
same,promoter activity interaction Z-score,[2]; [9],0.886 ± 0.81
same,promoter activity interaction Z-score,[2]; [10],0.457 ± 0.39
same,promoter activity interaction Z-score,[2]; [11],0.129 ± 0.058
same,promoter activity interaction Z-score,[2]; [12],1.81 ± 0.43
same,promoter activity interaction Z-score,[2]; [14],2.37
same,promoter activity interaction Z-score,[2]; [15],1.61 ± 0.18
same,promoter activity interaction Z-score,[3]; [8],-0.267 ± 0.3
same,promoter activity interaction Z-score,[3]; [9],0.407 ± 0.14
same,promoter activity interaction Z-score,[3]; [10],0.249 ± 0.18
same,promoter activity interaction Z-score,[3]; [11],0.076 ± 0.062
same,promoter activity interaction Z-score,[3]; [12],0.268 ± 0.26
same,promoter activity interaction Z-score,[3]; [13],0.154 ± 0.1
same,promoter activity interaction Z-score,[3]; [14],-0.048
same,promoter activity interaction Z-score,[3]; [15],0.58 ± 0.097
same,promoter activity interaction Z-score,[4]; [8],0.0942 ± 0.084
same,promoter activity interaction Z-score,[4]; [9],0.337 ± 0.47
same,promoter activity interaction Z-score,[4]; [10],0.283 ± 0.32
same,promoter activity interaction Z-score,[4]; [11],0.00971 ± 0.41
same,promoter activity interaction Z-score,[4]; [12],0.729 ± 0.33
same,promoter activity interaction Z-score,[4]; [13],1.02 ± 1.5
same,promoter activity interaction Z-score,[4]; [15],2.15 ± 2.1
same,promoter activity interaction Z-score,[5]; [8],0.859 ± 0.36
same,promoter activity interaction Z-score,[5]; [9],0.95 ± 0.41
same,promoter activity interaction Z-score,[5]; [10],-0.178 ± 0.062
same,promoter activity interaction Z-score,[5]; [11],0.248 ± 0.29
same,promoter activity interaction Z-score,[5]; [12],-0.182 ± 0.079
same,promoter activity interaction Z-score,[5]; [13],0.841 ± 0.84
same,promoter activity interaction Z-score,[5]; [14],0.348
same,promoter activity interaction Z-score,[5]; [15],-0.154 ± 1.2
same,promoter activity interaction Z-score,[6]; [8],-0.114 ± 0.024
same,promoter activity interaction Z-score,[6]; [9],0.133 ± 0.013
same,promoter activity interaction Z-score,[6]; [10],-0.071 ± 0.15
same,promoter activity interaction Z-score,[6]; [11],0.197 ± 0.43
same,promoter activity interaction Z-score,[6]; [12],0.185 ± 0.047
same,promoter activity interaction Z-score,[6]; [13],0.0863 ± 0.079
same,promoter activity interaction Z-score,[6]; [14],-0.0469 ± 0.15
same,promoter activity interaction Z-score,[6]; [15],2.32 ± 0.6
same,promoter activity interaction Z-score,[7]; [8],-0.228 ± 1.2
same,promoter activity interaction Z-score,[7]; [9],0.741 ± 0.18
same,promoter activity interaction Z-score,[7]; [10],-0.128 ± 1
same,promoter activity interaction Z-score,[7]; [11],-0.647 ± 0.99
same,promoter activity interaction Z-score,[7]; [12],0.287 ± 1
same,promoter activity interaction Z-score,[7]; [13],0.606
same,promoter activity interaction Z-score,[7]; [14],-0.887
same,promoter activity interaction Z-score,[7]; [15],2.55 ± 1.9
O=C1CN(/N=C/c2ccc([N+](=O)[O-])o2)C(=O)N1 [Nitrofurantoin],promoter activity interaction Z-score,[1]; [16],0.0114 ± 0.17
same,promoter activity interaction Z-score,[1]; [17],0.119 ± 1.2
same,promoter activity interaction Z-score,[1]; [18],0.336 ± 0.34
same,promoter activity interaction Z-score,[1]; [19],0.0185 ± 0.49
same,promoter activity interaction Z-score,[1]; [20],-0.124 ± 0.043
same,promoter activity interaction Z-score,[1]; [21],0.483 ± 1.2
same,promoter activity interaction Z-score,[1]; [22],0.267 ± 0.28
same,promoter activity interaction Z-score,[1]; [23],-0.258 ± 0.11
same,promoter activity interaction Z-score,[1]; [24],0.24 ± 0.28
same,promoter activity interaction Z-score,[1]; [25],-0.0961 ± 0.62
same,promoter activity interaction Z-score,[1]; [26],0.562 ± 0.54
same,promoter activity interaction Z-score,[1]; [27],0.221 ± 0.13
same,promoter activity interaction Z-score,[1]; [28],5.63 ± 1.8
same,promoter activity interaction Z-score,[1]; [29],1.31 ± 1.1
same,promoter activity interaction Z-score,[1]; [30],1.31
same,promoter activity interaction Z-score,[3]; [16],-0.201 ± 0.35
same,promoter activity interaction Z-score,[3]; [17],-0.0627 ± 0.036
same,promoter activity interaction Z-score,[3]; [18],-0.0214 ± 0.074
same,promoter activity interaction Z-score,[3]; [19],0.0613 ± 0.061
same,promoter activity interaction Z-score,[3]; [20],-0.0281 ± 0.071
same,promoter activity interaction Z-score,[3]; [21],0.0181 ± 0.016
same,promoter activity interaction Z-score,[3]; [22],0.0629 ± 0.06
same,promoter activity interaction Z-score,[3]; [23],-0.168 ± 0.14
same,promoter activity interaction Z-score,[3]; [24],-0.0112 ± 0.03
same,promoter activity interaction Z-score,[3]; [25],-0.163 ± 0.13
same,promoter activity interaction Z-score,[3]; [26],0.113 ± 0.19
same,promoter activity interaction Z-score,[3]; [27],0.261 ± 0.17
same,promoter activity interaction Z-score,[3]; [28],-0.0667 ± 0.48
same,promoter activity interaction Z-score,[3]; [29],-0.232 ± 0.11
same,promoter activity interaction Z-score,[3]; [31],1.15 ± 0.47
same,promoter activity interaction Z-score,[3]; [30],0.96
same,promoter activity interaction Z-score,[4]; [16],-0.15 ± 0.13
same,promoter activity interaction Z-score,[4]; [17],-0.453 ± 0.32
same,promoter activity interaction Z-score,[4]; [18],-0.0497 ± 0.041
same,promoter activity interaction Z-score,[4]; [19],0.0722 ± 0.049
same,promoter activity interaction Z-score,[4]; [20],-0.0847 ± 0.24
same,promoter activity interaction Z-score,[4]; [21],-0.089 ± 0.056
same,promoter activity interaction Z-score,[4]; [22],-0.35 ± 0.18
same,promoter activity interaction Z-score,[4]; [23],-0.556 ± 0.079
same,promoter activity interaction Z-score,[4]; [24],-0.226 ± 0.099
same,promoter activity interaction Z-score,[4]; [25],-0.21 ± 0.076
same,promoter activity interaction Z-score,[4]; [26],0.603 ± 0.17
same,promoter activity interaction Z-score,[4]; [27],0.0583 ± 0.32
same,promoter activity interaction Z-score,[4]; [28],-2.5
same,promoter activity interaction Z-score,[4]; [29],1.3 ± 0.68
same,promoter activity interaction Z-score,[4]; [31],3.89
same,promoter activity interaction Z-score,[4]; [30],-0.534
same,promoter activity interaction Z-score,[5]; [16],0.114 ± 0.034
same,promoter activity interaction Z-score,[5]; [17],0.455 ± 0.074
same,promoter activity interaction Z-score,[5]; [18],0.575 ± 0.24
same,promoter activity interaction Z-score,[5]; [19],0.737 ± 0.98
same,promoter activity interaction Z-score,[5]; [20],0.053 ± 0.093
same,promoter activity interaction Z-score,[5]; [21],1.12 ± 0.13
same,promoter activity interaction Z-score,[5]; [22],-0.308 ± 0.14
same,promoter activity interaction Z-score,[5]; [23],0.326 ± 0.87
same,promoter activity interaction Z-score,[5]; [24],-0.109 ± 0.28
same,promoter activity interaction Z-score,[5]; [25],-0.423 ± 0.23
same,promoter activity interaction Z-score,[5]; [26],-0.197 ± 0.6
same,promoter activity interaction Z-score,[5]; [27],0.0845 ± 0.42
same,promoter activity interaction Z-score,[5]; [28],-0.125 ± 0.22
same,promoter activity interaction Z-score,[5]; [29],-0.424 ± 0.58
same,promoter activity interaction Z-score,[5]; [30],0.453 ± 1.5
same,promoter activity interaction Z-score,[6]; [16],0.0106 ± 0.12
same,promoter activity interaction Z-score,[6]; [17],-0.137 ± 0.086
same,promoter activity interaction Z-score,[6]; [18],-0.0668 ± 0.14
same,promoter activity interaction Z-score,[6]; [19],0.0402 ± 0.15
same,promoter activity interaction Z-score,[6]; [20],0.102 ± 0.0085
same,promoter activity interaction Z-score,[6]; [21],0.0915 ± 0.093
same,promoter activity interaction Z-score,[6]; [22],0.0454 ± 0.22
same,promoter activity interaction Z-score,[6]; [23],0.0812 ± 0.0067
same,promoter activity interaction Z-score,[6]; [24],0.0189 ± 0.12
same,promoter activity interaction Z-score,[6]; [25],-0.113 ± 0.12
same,promoter activity interaction Z-score,[6]; [26],-0.00251 ± 0.13
same,promoter activity interaction Z-score,[6]; [27],0.294 ± 0.093
same,promoter activity interaction Z-score,[6]; [28],0.367 ± 0.26
same,promoter activity interaction Z-score,[6]; [29],0.0789 ± 0.17
same,promoter activity interaction Z-score,[6]; [31],-0.00598 ± 0.3
same,promoter activity interaction Z-score,[6]; [30],0.987 ± 0.11
same,promoter activity interaction Z-score,[7]; [16],-0.752 ± 0.08
same,promoter activity interaction Z-score,[7]; [17],-0.242 ± 1.3
same,promoter activity interaction Z-score,[7]; [18],-0.5 ± 0.78
same,promoter activity interaction Z-score,[7]; [19],-0.5485 ± 0.0052
same,promoter activity interaction Z-score,[7]; [20],0.445 ± 0.35
same,promoter activity interaction Z-score,[7]; [21],0.287 ± 1.1
same,promoter activity interaction Z-score,[7]; [22],-0.164 ± 0.15
same,promoter activity interaction Z-score,[7]; [23],-0.317 ± 0.33
same,promoter activity interaction Z-score,[7]; [24],-0.711 ± 0.13
same,promoter activity interaction Z-score,[7]; [25],-0.75 ± 0.79
same,promoter activity interaction Z-score,[7]; [26],0.238 ± 0.13
same,promoter activity interaction Z-score,[7]; [27],0.385 ± 1.6
same,promoter activity interaction Z-score,[7]; [28],1.24 ± 0.17
same,promoter activity interaction Z-score,[7]; [29],-1.22 ± 0.056
same,promoter activity interaction Z-score,[7]; [31],0.356 ± 0.69
same,promoter activity interaction Z-score,[7]; [30],0.0431 ± 0.49
